# According to PMC7819943, “Rice protein-binding microarrays: a tool to detect cis-acting elements near promoter regions in rice”:
# Whole data set: some 68,000 sequences, median “fluorescence intensity (a.u.)” near 9,100, cut for the highest 2% near 16,000. The sample holds the highest values, similar sequences and a random draw of the others, so the mix is not that of the screen.
# Biological target: OsWRKY34 (Oryza sativa, UniProt Q0JBA9 1-250)
# Assay: protein-binding microarray (RPBM); PBS, 2% BSA, 51.3 ng/ul salmon testes DNA, 50 uM zinc acetate, 200 nM TF, 25 C, 1 h; high values mean tight binding
# Conditions: protein: recombinant; tags: N-terminal polyhistidine and DsRed monomer fusion (pET32a); label: CyDye5-dUTP incorporated in the synthesized complementary strand; 3' TTTTT single-stranded linker to array surface; dsDNA, one strand shown
# Summary of the method: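 Using Ni–NTA, transcription factors fused N-terminally to polyhistidine and DsRed were purified after expression in E. coli BL21-CodonPlus. These were incubated at 200 nM with a blocked, double-stranded custom Agilent array for 1 h at 25 °C in a buffer containing 50 µM zinc acetate, and the array was washed. The binding signal is per-feature fluorescence intensity (arbitrary units) on an Axon 4000B scanner.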
# Chain of OsWRKY34 (Q0JBA9 entry or part of it): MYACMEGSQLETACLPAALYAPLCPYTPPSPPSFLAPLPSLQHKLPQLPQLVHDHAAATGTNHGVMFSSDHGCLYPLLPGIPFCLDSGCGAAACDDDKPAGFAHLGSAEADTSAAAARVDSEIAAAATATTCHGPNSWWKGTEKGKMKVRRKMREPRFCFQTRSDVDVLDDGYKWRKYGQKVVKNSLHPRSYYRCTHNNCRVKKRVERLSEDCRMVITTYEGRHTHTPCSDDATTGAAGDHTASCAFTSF
row,Sequence,binding signal
1,TATAGTAGTATGGGTGGAGATTTATATTTTTCTCTCGATTCGGAGTCACCTAGTGCAG,8940 fluorescence intensity (a.u.)
2,ATGTTGTTTGTTATGATGCTGTTCTTTTGTTGTTGTTTACCGGAGTCACCTAGTGCAG,11700 fluorescence intensity (a.u.)
3,GCATTTCGTGTTCCCTTTTTGCCTTTTTTTCCCCTTTTCTCGGAGTCACCTAGTGCAG,10300 fluorescence intensity (a.u.)
4,ACGCCTACAATGGTACTGTGTTTTTTTTATGATAGCGGTGCGGAGTCACCTAGTGCAG,8060 fluorescence intensity (a.u.)
5,GATCCTCTGTTTTATCTACGCGTTCCTATCAAATTCCTTTCGGAGTCACCTAGTGCAG,16800 fluorescence intensity (a.u.)
6,GGAGGTCGGTGGCCTCGGCGGTGGAGGTCGGGGTCGGGGACGGAGTCACCTAGTGCAG,16500 fluorescence intensity (a.u.)
7,TTACTACTTCACCGTCTCTTTTTCTTCCTCAGCGCACAAACGGAGTCACCTAGTGCAG,9610 fluorescence intensity (a.u.)
8,GGAATATTCTCACATCTCAGCCATCCATTTTCCATCTCAACGGAGTCACCTAGTGCAG,9090 fluorescence intensity (a.u.)
9,ATTGGGTTGATATTATATTGGCAGGGCCAGAAAGTTTTACCGGAGTCACCTAGTGCAG,8580 fluorescence intensity (a.u.)
10,CACATCAAATTTATTTTCTCCCAAAATGAGGCGCGCAACACGGAGTCACCTAGTGCAG,8670 fluorescence intensity (a.u.)
11,GGTGTTGGGTGTTTGTTCGTTGGTTCCGCTGCTGCTGTTGCGGAGTCACCTAGTGCAG,8180 fluorescence intensity (a.u.)
12,TCATTTTGTATTTTGTTGTCTCTGTCTTGCTGTTCCCTCGCGGAGTCACCTAGTGCAG,8810 fluorescence intensity (a.u.)
13,TGGTTATGTGCCACAAATCATATATGCAATTTTGACTATACGGAGTCACCTAGTGCAG,9270 fluorescence intensity (a.u.)
14,CCAGAACGGCCGGTCAACGGCACCGTTGACCGTATGAGGGCGGAGTCACCTAGTGCAG,52400 fluorescence intensity (a.u.)
15,CCATCCACGCGACGCGGCACAACCTCCCGCGCCCAACACACGGAGTCACCTAGTGCAG,8760 fluorescence intensity (a.u.)
16,CCTGTAATACTCTCTCCGTCTATAAATATTTGACGCCGTTCGGAGTCACCTAGTGCAG,8560 fluorescence intensity (a.u.)
17,TTTGCATTTATTTTTCATTGTTTCCGTCACTTTAGAAATTCGGAGTCACCTAGTGCAG,8260 fluorescence intensity (a.u.)
18,TTGGTTGCATGTTTTTTCACGTAAAATCTTAATTTTTGCACGGAGTCACCTAGTGCAG,8150 fluorescence intensity (a.u.)
19,GTTGGGGTGGAGGGCTGCTCCAGGTGAGAGGGCTGGGCATCGGAGTCACCTAGTGCAG,9900 fluorescence intensity (a.u.)
20,GCTGTAGAAATTTCTCCTTCTTTGTTAAATGTATGTCTTTCGGAGTCACCTAGTGCAG,9540 fluorescence intensity (a.u.)
21,ATCACCAGTTGCCATTCTGTCACCTCAACTTAGAACATACCGGAGTCACCTAGTGCAG,8290 fluorescence intensity (a.u.)
22,TCCCTCCCGTCTCGTCTCCGCTCATTGCGCCATCTCGCGCCGGAGTCACCTAGTGCAG,8660 fluorescence intensity (a.u.)
23,TCCGGTTCGTTATTTTTATTTTTCTCAGGGAAAAAAAATCCGGAGTCACCTAGTGCAG,8060 fluorescence intensity (a.u.)
24,TGTATTTGACTGTTACTGCTTTTGGATTTTGTTTCATTTTCGGAGTCACCTAGTGCAG,17500 fluorescence intensity (a.u.)
25,ATTTGATCCTCTTTTTTCAACTTTGCTTATTTGACCCTTCCGGAGTCACCTAGTGCAG,11100 fluorescence intensity (a.u.)
26,TCACCATCTCGACTCAGCCAATCCATTTCTAAATTTTATACGGAGTCACCTAGTGCAG,8690 fluorescence intensity (a.u.)
27,CGCTCACTCGTCTCCTCTCGGTTTCTTTCTCTCTCTCTCTCGGAGTCACCTAGTGCAG,8160 fluorescence intensity (a.u.)
28,ATCTTTTTGTTGTCTTTGAATTCAGTCTGTTTTTCTCATTCGGAGTCACCTAGTGCAG,17900 fluorescence intensity (a.u.)

row,Sequence,binding signal
1,GTTATGGGTTTGATTTTTTTTCGTTTAGAAAGTTATGGGTCGGAGTCACCTAGTGCAG,9220 fluorescence intensity (a.u.)
2,TATCCGTTCGCGTCCCCGCCCTCGCTTCGCCGCGGCAATGCGGAGTCACCTAGTGCAG,9720 fluorescence intensity (a.u.)
3,CACTAGTTTTAGTTACTAACTTATGGCTCTTGTGCTATCACGGAGTCACCTAGTGCAG,8070 fluorescence intensity (a.u.)
4,CTCATCATCCCGTCCAAAATCAGCTGCCCGCGCCGACGACCGGAGTCACCTAGTGCAG,8700 fluorescence intensity (a.u.)
5,CCTATATCATCCTTTGATAAGATCGACTGTTTGCTATTTACGGAGTCACCTAGTGCAG,9940 fluorescence intensity (a.u.)
6,GGCTTTGTATTTTGGTGTTGAGTCCCTTCCATACAAGAACCGGAGTCACCTAGTGCAG,8040 fluorescence intensity (a.u.)
7,ACGGCCAGGCAAGCAAGCAAACGCCGCGGCTACCAATACCCGGAGTCACCTAGTGCAG,39600 fluorescence intensity (a.u.)
8,CCCTTTCCTTTTCTTTTTTTTTCTCATTTTATCCACAATTCGGAGTCACCTAGTGCAG,9870 fluorescence intensity (a.u.)
9,CTCTCTCTCTGCTGCTGCTCTCTAATCAGTAACCAGTAGTCGGAGTCACCTAGTGCAG,9580 fluorescence intensity (a.u.)
10,CCAAGCGCCCGCCGCCTCGCTCCCTCCTCTTCCTTGACCTCGGAGTCACCTAGTGCAG,35200 fluorescence intensity (a.u.)
11,ATATATATATATATATATATATTTTGTCTTGAGTGGTTTGCGGAGTCACCTAGTGCAG,11700 fluorescence intensity (a.u.)
12,GCGCGCGGGTGAGGAGGAGGAGGGGATGGGGAGGGGCCCGCGGAGTCACCTAGTGCAG,17700 fluorescence intensity (a.u.)
13,GAGAGAGGGGTTGGGTTTGGTTGGTGTTTGTGTGGAGATGCGGAGTCACCTAGTGCAG,12800 fluorescence intensity (a.u.)
14,ACGGCCTAGTTTTGGTTGAAGTTTTTGGTAGGGGTTAGTTCGGAGTCACCTAGTGCAG,12300 fluorescence intensity (a.u.)
15,ATTTCTTACGTTGTTGCAGCTTTGTTTTTTTTGCTTATTTCGGAGTCACCTAGTGCAG,14900 fluorescence intensity (a.u.)
16,ACATGTAAACTGTGCAATTGATTTTTTTTGTCCACATTTACGGAGTCACCTAGTGCAG,10400 fluorescence intensity (a.u.)
17,TTTTTATATGTTTGGTTCTTATGAGTTCCTAAGTGTGAAACGGAGTCACCTAGTGCAG,8230 fluorescence intensity (a.u.)
18,ATGGTTTTTCAGGGTTGGATTTATGTGTGGTCAGTTTAAACGGAGTCACCTAGTGCAG,12000 fluorescence intensity (a.u.)
19,AGGGTAAGAGGAGGAGGAGGAGGGGTAGGCGAGGGAGATGCGGAGTCACCTAGTGCAG,8490 fluorescence intensity (a.u.)
20,ATCGCTGCTGTCTTCTCAAATTATAATTTACCGTTTTTAACGGAGTCACCTAGTGCAG,8090 fluorescence intensity (a.u.)
21,ACTGCTGTCTCCGCGTTACTCTACGCATGCATGCATGTATCGGAGTCACCTAGTGCAG,10000 fluorescence intensity (a.u.)
22,TGCGGCCCACCTTTGCTTCTTCGTTGACTTTCTTGCCGTCCGGAGTCACCTAGTGCAG,26900 fluorescence intensity (a.u.)
23,CCACAACACCGCAACACACTGTCCTTGCTTCTTCATTGATCGGAGTCACCTAGTGCAG,8750 fluorescence intensity (a.u.)
24,CGGCGGGCGGGAGGGCGGCGTTGATTTCGTTGGGGTTTGCCGGAGTCACCTAGTGCAG,19100 fluorescence intensity (a.u.)
25,ACTTTGTAGCCCAATAACCACTATTTGATTCAACAGGTTTCGGAGTCACCTAGTGCAG,9900 fluorescence intensity (a.u.)
26,GATTGAGTGTGCCCGTGTGAGATAGAATCTTTTTGCCCTTCGGAGTCACCTAGTGCAG,8930 fluorescence intensity (a.u.)
27,GCTTGTTTCTTTGCTGAATTATTATTTTGCTCATTCCACTCGGAGTCACCTAGTGCAG,10300 fluorescence intensity (a.u.)
